According to PubChem BioAssay AID651640 (Broad Institute, 2012):
About 6,000 (1.7%) of roughly 350,000 compounds were called active. About 5% were inconclusive and are not listed. No stated cut-off is given here; in the data, active means CPE inhibition above about 20% (passing the limit was not always enough); inconclusive means no clear call, values can overlap the other calls; tested in BHK-21 cells. Many of the other results were omitted from the sample, so actives are more common in it than they were.

assay: inhibitors of DENV2 cytopathic effect, primary screen, cell-based, plate reader, single concentration (AID 651640); conditions: DENV2-infected cells, cytopathic effect rescue, at 9.99 µM, hits give high values;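 further: 0% = median of neutral control wells and 100% = median of positive control wells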

Row | Compound | CPE inhibition
1 | COc1ccccc1NC(=O)N1C[C@@H]2C[C@@H](C1)c1cccc(=O)n1C2 | 7.15% (inactive)
2 | O=C(CCC(=O)N1C[C@H]2C[C@@H](C1)c1cccc(=O)n1C2)NCc1ccccc1C(F)(F)F | 25.4% (active)
3 | COc1cc(OC)cc(C(=O)NCCN2CCC3(CC2)C(=O)NCN3c2ccccc2)c1 | 5.39% (inactive)
4 | COC(=O)C1=C(c2ccc(F)cc2OCc2ccccc2)C[C@@H]2CC[C@H]1N2C(=O)NCc1ccc2[nH]ccc2c1 | 5.56% (inactive)
5 | Cc1cc(/C=C2/C(=O)NC(=O)N(Cc3ccco3)C2=O)c(C)n1-c1ccc(C(=O)O)cc1 | -3.34% (inactive)
6 | c1cc2c(cc1[C@H]1OC[C@H]3[C@@H]1CO[C@@H]3c1ccc3c(c1)OCO3)OCO2 | -8.32% (inactive)
7 | C[C@]12CCC3C(CC[C@H]4[C@H](O)[C@H](O)CC[C@]34C)C1CCC2=O (stereo not given in full) | -1.57% (inactive)
8 | C/C=C/c1ccc(C2[C@@H]3CN(S(C)(=O)=O)C[C@H]2N3)cc1 (stereo not given in full) | 62.5% (active)
9 | O=C1/C(=C\c2ccc3c(c2)OCO3)N2CCC1CC2 | -2.2% (inactive)
10 | O=C(Cc1ccncc1)N1CCCCN2[C@@H](CO)[C@H](c3ccc(-c4ccncc4)cc3)[C@@H]2C1 | 8.4% (inactive)
11 | COc1ccc(C#Cc2ccc([C@H]3[C@H](CO)N4CCCCN(C(=O)Cc5ccccc5)C[C@@H]34)cc2)cc1 | -26.2% (inactive)
12 | CC(=O)NCC1=C(c2ccc3ccccc3c2)C[C@@H]2CC[C@H]1N2Cc1ccco1 | -2.04% (inactive)
13 | C[C@]12CCCCC1=CC(=O)C1C2CC[C@@]2(C)C1C[C@@H](F)[C@@H]2O (stereo not given in full) | -4.28% (inactive)
14 | COc1ccc(-c2ccc([C@H]3[C@H](CO)N4CCCCN(C(=O)Cc5ccncc5)C[C@@H]34)cc2)cc1 | 40.9% (active)
15 | COC(=O)C1=C(c2ccc(F)cc2OCc2ccccc2)C[C@@H]2CC[C@H]1N2C(=O)NCc1ccc(C(C)(C)C)cc1 | -10.5% (inactive)
16 | c1cc2c(cc1C1OCC3C(c4ccc5c(c4)OCO5)OCC13)OCO2 (stereo not given) | 62% (active)
17 | COc1ccc2c(c1)NP(=S)(c1ccccc1)N2 (stereo not given) | 1.27% (inactive)
18 | COC(=O)C1=C(c2ccc(F)cc2OCc2ccccc2)C[C@@H]2CC[C@H]1N2C(=O)NCc1ccc(Cl)cc1 | 91% (active)

Row | Compound | CPE inhibition
19 | O=C(c1ccccc1)C(O)(CN1CCCCC1)c1ccccc1 (stereo not given) | 9.29% (inactive)
20 | COc1cccc(-c2ccc([C@H]3[C@H]4CN(C(=O)Cc5ccncc5)CCCCN4[C@H]3CO)cc2)c1 | 9.07% (inactive)
21 | O=C(NC(=S)N1C[C@H]2C[C@H](C1)c1cccc(=O)n1C2)c1ccc(F)cc1 | -11.6% (inactive)
22 | O=C(NCC1=C(c2ccc3ccccc3c2)C[C@@H]2CC[C@H]1N2Cc1ccco1)c1cccs1 | 0.357% (inactive)
23 | CCOC(=O)[C@]12Cc3ccccc3[C@H]1N(C1CCCCC1)C(=O)c1cc(OC)ccc12 | 12.6% (inactive)
24 | Cc1ccnc(-n2c(C)cc(/C=C3\C(=O)NC(=S)N(C)C3=O)c2C)c1 | 47.7% (active)
25 | CC(C)CN1Cc2cc(N3CCCCC3)ccc2-n2nncc2C1 | -1.07% (inactive)
26 | O=S(=O)(c1ccccc1)N1CCC2CCNC2C1 (stereo not given) | -0.751% (inactive)
27 | COc1ccc(C2C=C(C)Oc3c2c(=O)oc2ccccc32)cc1OC (stereo not given) | -10.4% (inactive)
28 | Clc1ccc([C@@H]2CC3CCC2N3)cn1 (stereo not given in full) | 2.65% (inactive)
29 | O=C(O)[C@H]1[C@H](CO)[C@H]2Cn3c(ccc(-c4ccccc4)c3=O)[C@@H]1N2S(=O)(=O)c1ccccc1F | 0.732% (inactive)
30 | C/C=C/c1ccc(C2[C@@H]3CN(Cc4cncnc4)C[C@H]2N3)cc1 (stereo not given in full) | 3.65% (inactive)
31 | COc1cccc(-c2ccc3n(c2=O)C[C@H]2[C@H](CO)[C@@H](C(=O)O)[C@@H]3N2C(=O)c2cnccn2)c1 | 0.125% (inactive)
32 | Cc1ccc(-n2c(C)cc(/C=C3\C(=O)NC(=O)N(C)C3=O)c2C)cc1C | -7.68% (inactive)
33 | CCOC(=O)[C@]12Cc3cc(OC)ccc3[C@H]1N(C(C)C)C(=O)c1ccccc12 | 28.6% (active)
34 | CS(=O)(=O)N1CCC2CCNC2C1 (stereo not given) | -6.24% (inactive)
35 | O=C(NC1CCCCC1)N1Cc2cc(N3CCCCC3)ccc2-n2nncc2C1 | 18.7% (inactive)
